Source: PubChem BioAssay (National Center for Advancing Translational Sciences (NCATS))
Sampled rows, rich in hits. Any-hit rate of the full collection: about 0.36%.
HEK293 viab: reduces viability of HEK-293 SNCA reporter cells; Potency, µM (doses to about 57.1 µM), usual class: cytotoxic; 150,000 tested, 0.12% active; HEK-293-SNCA-luc viability, GF-AFC fluorescence, 24 h; also: nearly all actives have a fitted effect of over 30% in size
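Cytotoxicity counterscreen: after 24 h compound treatment of genome-edited SNCA-luciferase HEK-293 cells, live-cell protease substrate GF-AFC read by fluorescence after 30 min; activity scaled between DMSO (0%) and medium-only (-100%), curves Hill-fitted.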
SNCA expr inh: SNCA gene expression inhibition. HEK-293 SNCA-luciferase knock-in, luminescence, 24 h. Potency, µM (titrated, usually from 57.2 µM), most hits filed as inhibitors. 140,000 tested, 0.17% active. AID 1671194; also: nearly all actives have a fitted effect of over 45% in size
GPT2 inh: blocks human glutamate pyruvate transaminase 2. Potency, µM (highest dose often 57.7 µM), hits mostly inhibitors. Q8TD30. 100,000 tested, 0.25% active. Recombinant GPT2, coupled pyruvate oxidase/HRP Amplex Red fluorescence; also: nearly all actives have a fitted effect of over 60% in size
Target sequence (Q8TD30 whole entry, looked up): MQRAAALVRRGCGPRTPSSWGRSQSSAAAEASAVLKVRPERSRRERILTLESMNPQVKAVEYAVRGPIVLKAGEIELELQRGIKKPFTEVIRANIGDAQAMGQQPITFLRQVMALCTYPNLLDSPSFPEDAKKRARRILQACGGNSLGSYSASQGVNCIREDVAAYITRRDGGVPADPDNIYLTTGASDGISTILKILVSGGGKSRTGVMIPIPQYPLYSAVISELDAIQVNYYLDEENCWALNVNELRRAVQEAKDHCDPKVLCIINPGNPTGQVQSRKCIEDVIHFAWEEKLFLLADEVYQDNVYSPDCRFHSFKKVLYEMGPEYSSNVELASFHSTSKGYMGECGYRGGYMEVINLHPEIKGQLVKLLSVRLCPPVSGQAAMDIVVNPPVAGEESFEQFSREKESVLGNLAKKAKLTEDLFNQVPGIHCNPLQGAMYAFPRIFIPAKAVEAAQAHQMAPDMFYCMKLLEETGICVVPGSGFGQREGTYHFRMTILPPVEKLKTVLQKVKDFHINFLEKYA
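Inhibition is scored from Amplex Red fluorescence generated when pyruvate oxidase and HRP act on pyruvate released by GPT2. Reactions contain 10ng/uL enzyme, 250uM a-KG and 2mM L-alanine and run 30 min at room temperature.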
Hits are given with their value; i = inactive; ? = inconclusive; nt = no result given; ! = a repeat was not active; [ ] = remark or other dose. Calls follow the shape of the dose curve; as a rule, active = well fitted curve in the direction sought with a large enough effect; inconclusive = small, poorly fitted or top-dose-only effect, or another doubt; inactive = no such curve, though single readings can be large; an effect the other way counts as inactive or inconclusive.

SMILES | HEK293 viab | SNCA expr inh | GPT2 inh
CCCNc1cc(N2CCC(CCC(=O)N3CCN(c4ccc(F)cc4)CC3)CC2)ncn1 | i | ? | i
C[C@](N)(Cc1ccc(O)c(O)c1)C(=O)O | ? | i | 7.9µM
Cc1cnc(C2CC2)n1CC1CCN(C(=O)CCCc2ccccc2)CC1 | i | i | ?
COc1cccc2c1C(=O)c1c(O)c3c(c(O)c1C2=O)C[C@@](O)(C(=O)CO)C[C@@H]3O[C@H]1C[C@H](N)[C@H](OC2CCCCO2)[C@H](C)O1 (stereo not given in full) | i | ? | 3.06µM
Cc1cccc(C)c1NC(=O)Cn1c(=O)n(Cc2ccc(C(=O)NCc3ccco3)cc2)c(=O)c2sccc21 | i | ? | nt
CC1CCC(=O)CC(O)C(O)CC(=O)O1 (stereo not given) | i | nt | i
COc1ccc(-c2nn(-c3ccc(F)cc3)c(OC(C)=O)c2-c2ccc(NC(C)=O)cc2)cc1OC | i | i | ?
O=C(NCc1cccc(C(F)(F)F)c1)c1ccc2nnc(Cc3ccc(Cl)cc3)n2c1 | ? | ? | i
COC(=O)[C@@H]1Cc2c([nH]c3ccccc23)[C@H]2C[C@@H](NCCO)C[C@@H](c3ccc(F)cc3)N21 | i | i | i
Cc1ccc(S(=O)(=O)N2CCC(n3cnnc3-c3ccccc3)CC2)cc1Cl | i | i | i
CN1CCN(c2ccc(C(=O)Nc3n[nH]c4ccc(Cc5cc(F)cc(F)c5)cc34)c(NC3CCOCC3)c2)CC1 | 27µM! | ? | i
O=C(O)CCC1CCN(c2cc(NC3CC3)ncn2)CC1 | i | 1.1µM | i
CC1=C[C@@H](CNCc2ccccc2)[C@H](C(C)C)C[C@H]1Cc1nc2c(C)cccc2[nH]1 | 35µM | ? | i
Cc1nc2c(s1)C[C@]1(C)CCC([C@H](C)C(=O)N3CCOCC3)[C@H](O)[C@H]1[C@@H]2C (stereo not given in full) | i | i | i
O=C(NCCc1ccccc1F)c1nc2sccn2c1-c1ccc(C(F)(F)F)cc1 | i | ? | ?
NCC(O)(CS(=O)(=O)O)c1ccc(Cl)cc1 (stereo not given) | i | i | i
O=C1c2c(O)ccc(O)c2C(=O)c2c(NCCNCCO)ccc(NCCNCCO)c21 | ? | 1.2µM! | 10µM!
Cc1oc(-c2ccccc2F)nc1Cn1c(SCc2cccc(Cl)c2)nc2ccncc21 | i | ? | nt
CCCNc1cc(N2CCC(CCC(=O)Nc3ccc4c(c3)OCCO4)CC2)ncn1 | i | ? | i
CC(C)[C@@](C)(O)[C@@H]1CN(c2nc(-c3[nH]nc4ncccc34)c(F)cc2Cl)CCN1 | 30µM | nt | i
CCNc1cc(N2CCC(CCC(=O)NC3CCCC3)CC2)ncn1 | i | 2.24µM | ?
Cc1ccc(Sc2c(C)nn(C(=O)c3ccc(Br)cc3)c2C)cc1 | i | i | nt
O=C(c1ccccc1OCC1CCCN(Cc2c[nH]c3ccccc23)C1)N1CCCCC1 (stereo not given) | i | i | i
CCOC(=O)c1cc(-c2ccc(OC)cc2)n(CCC(=O)Nc2nc3ccc(OCC)cc3s2)c1C | i | i | nt
O=C(c1ccc(Cl)nc1)N1CCC(C(=O)N2CCC(c3ccccc3)CC2)CC1 | i | i | i
SMILES | HEK293 viab | SNCA expr inh | GPT2 inh
COC(=O)[C@@H]1CCCN1c1ccc(-c2nc(-c3ccccc3F)no2)cn1 | i | 11µM | i
O=c1c(O)c(-c2ccc(O)cc2)oc2cc(O)cc(O)c12 | i | i | 24µM
C=C1CC2OC(=O)C(COC)C2C(OC(=O)/C(C)=C\C)CC2(C)OC1=CC2=O (stereo not given) | i | nt | i
CO[C@@]12[C@H](COC(N)=O)C3=C(C(=O)C(C)=C(N)C3=O)N1C[C@@H]1N[C@@H]12 | i | ? | 14µM!
COc1ccc(CN2CCCn3nc(C)c(-c4ccccc4Oc4ccccc4)c32)cc1O | ? | 6.3µM | i
O=[S+]([O-])(NC1CCN(Cc2cccc(-c3ccc(F)c(F)c3)c2)CC1)c1cccc(C(F)(F)F)c1 | ? | ? | i
Cc1[nH]nc2c1C(c1ccc(Cl)cc1)C(C#N)=C(N)O2 (stereo not given) | i | i | ?
Cc1nn(-c2ccccc2[N+](=O)[O-])c(C)c1[C@@H]1C=C[C@@H](NCc2ccco2)C1 | ? | i | i
N#Cc1cc([N+](=O)[O-])c2sc(C(N)=O)[n+]([O-])c2c1 | i | i | 13µM
O=C(NC1CCN(Cc2cccc(-c3ccc(F)c(F)c3)c2)CC1)c1ccccc1F | i | i | i
O=c1n(-c2ccc(C(F)(F)F)cc2)nc2n1CCN(Cc1ccc(C(F)(F)F)cc1)C2 | i | i | ?
COC1=C(OC)C(=O)c2ccccc2C1=O | i | ? | 2.8µM
O=c1cc(-c2ccc(O)cc2)oc2cc(O)cc(O)c12 | i | i | i
CCn1c(=O)c(-c2ccc(-c3cncs3)cc2Cl)cc2cnc(Nc3ccc(N4CCN(C)CC4)cc3)nc21 | i | nt | i
C=C(C)C(=O)O[C@H]1C[C@@](C)(O)C2(O)CCC(C)(/C=C3/OC(=O)C(COC)=C31)O2 (stereo not given in full) | 15µM | nt | i
CC(C)C(=O)Nc1cccc(NC2=NS(=O)(=O)c3ccccc32)c1 | i | i | nt
